# In PubChem BioAssay (NCATS):
# Values joined by “and” are separate entries in the source; they are usually repeats but may differ in a detail not shown here. Equal values may be shown once. Results filed as inconclusive are left out. Active and inactive are the calls of the source. The call rests on the fitted dose curve; in most records, active means well fitted inhibition curve with a large enough effect; inconclusive means small, poorly fitted or top-dose-only effect; inactive means flat fitted curve, though single readings scatter. Non-standard residues stand in square brackets, D forms with d. Residues, ends and D or L forms follow the SMILES beside them. Orn = NCCC[C@H](N)C(=O)O
# Test system: KB-3-1
# Assay: Cytotoxic Profiling of Annotated Libraries Using Quantitative High-Throughput Screening (AID 1296008); further: nearly all actives have a fitted effect of over 60% in size
# Conditions: Five cell lines viability, CellTiter-Glo ATP luminescence, 48-72 h; max response: hits give low values
# Summary of the method: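 Cytotoxicity was measured as CellTiter-Glo ATP luminescence, read after 10 min at room temperature. Compound treatment of the cells lasted 48 or 72 hr at 37 degrees Celsius in a qHTS format.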
# On the % scale 0 is the no-effect control and ±100 the full control effect; potency means the concentration at half of the fitted maximal effect.
SMILES,max response,Potency
CC(C)N=c1cc2n(-c3ccc(Cl)cc3)c3ccccc3nc-2cc1Nc1ccc(Cl)cc1,6.76% (inactive),
NCc1ccccc1CC(=O)N[C@@H]1C(=O)N2C(C(=O)O)=C(CSc3nnnn3CC(=O)O)CS[C@H]12,-8.7% (inactive),
CC(C)C[C@@H]1NC(=O)[C@H](CCCN)NC(=O)[C@H](C(C)C)NC(=O)[C@@H]2CCCN2C(=O)[C@@H](Cc2ccccc2)NC(=O)[C@H](CC(C)C)NC(=O)[C@H](CCCN)NC(=O)[C@H](C(C)C)NC(=O)[C@@H]2CCCN2C(=O)[C@@H](Cc2ccccc2)NC1=O (cyclo(V[Orn]L[dF]PV[Orn]L[dF]P)),,0.82 µM (active)
CC1(C)C(C=C(Cl)Cl)C1C(=O)OCc1cccc(Oc2ccccc2)c1 (centres undefined),-12.6% (inactive),
CCCCC(=O)O[C@]1(C(=O)CO)[C@H](C)C[C@H]2[C@@H]3CCC4=CC(=O)C=C[C@]4(C)[C@@]3(F)[C@@H](O)C[C@@]21C,32.2% (inactive),
CCCCC/C=C\C/C=C\CCCCCCCC(=O)O,-13.1% (inactive),
CC1(C)O[C@@H]2C[C@H]3[C@@H]4CCC5=CC(=O)C=C[C@]5(C)[C@H]4[C@@H](O)C[C@]3(C)[C@]2(C(=O)CO)O1,-0.986% (inactive),
COc1cc2c(cc1O)CCN[C@]21CS[C@@H]2c3c(OC(C)=O)c(C)c4c(c3[C@H](COC1=O)N1[C@@H]2[C@H]2c3c(cc(C)c(OC)c3O)C[C@@H]([C@@H]1O)N2C)OCO4,,5.2 nM (active) and 28.2 nM (active)
CO[C@H]1C[C@@H]2CC[C@@H](C)[C@@](O)(O2)C(=O)C(=O)N2CCCC[C@H]2C(=O)O[C@H]([C@H](C)C[C@@H]2CC[C@@H](OCCO)[C@H](OC)C2)CC(=O)[C@H](C)/C=C(\C)[C@@H](O)[C@@H](OC)C(=O)[C@H](C)C[C@H](C)/C=C/C=C/C=C/1C,-27.1% (inactive),
CCCCCCCC(=O)O,-16.7% (inactive),
Nc1c(N=Nc2ccc(-c3ccc(N=Nc4cc(S(=O)(=O)O)c5ccccc5c4N)cc3)cc2)cc(S(=O)(=O)O)c2ccccc12,-9% (inactive),
COC(C(=O)C(O)C(C)O)C1Cc2cc3cc(OC4CC(OC5CC(O)C(O)C(C)O5)C(O)C(C)O4)c(C)c(O)c3c(O)c2C(=O)C1OC1CC(OC2CC(OC3CC(C)(O)C(O)C(C)O3)C(O)C(C)O2)C(O)C(C)O1 (centres undefined),,1.46 µM (active)
C[C@H](CCC(=O)O)[C@H]1CC[C@H]2[C@@H]3[C@H](O)C[C@@H]4C[C@H](O)CC[C@]4(C)[C@H]3CC[C@]12C,0.682% (inactive),
CCCCCCCCCCCCCC[n+]1ccc(C)cc1,,18.4 µM (active)
CC(=O)N[C@@H](CC(=O)N[C@@H](CCC(=O)O)C(=O)O)C(=O)O,-12.8% (inactive),
CCCCC(C)(O)C/C=C/[C@H]1[C@H](O)CC(=O)[C@@H]1CCCCCCC(=O)OC (some centres undefined),3.19% (inactive),
CC(=O)O[C@]1(C(C)=O)CC[C@H]2[C@@H]3CCC4=CC(=O)CC[C@]4(C)[C@@]3(F)[C@@H](O)C[C@@]21C,28.7% (inactive),
CN(C)CCCN1c2ccccc2C(C)(C)c2ccccc21,-18.4% (inactive),
N[C@H](C(=O)O)[C@@H]1CC(Cl)=NO1,,20.6 µM (active)
CC(Oc1ccccc1)C(=O)N[C@@H]1C(=O)N2[C@@H]1SC(C)(C)[C@@H]2C(=O)O (some centres undefined),-0.849% (inactive),
O=C1C(=O)c2ncccc2-c2cccnc21,,4.61 µM (active)
CCCCC(CC)COC(=O)CC(C(=O)OCC(CC)CCCC)S(=O)(=O)O (centres undefined),-3.48% (inactive) and -14.8% (inactive),
CCCC(=O)O[C@]1(C(=O)COC(C)=O)CC[C@H]2[C@@H]3C[C@H](F)C4=CC(=O)C=C[C@]4(C)[C@@]3(F)[C@@H](O)C[C@@]21C,20.2% (inactive),
CC(=O)OCC(=O)[C@@]12OC3(CCCC3)O[C@@H]1C[C@H]1[C@@H]3CCC4=CC(=O)C=C[C@]4(C)[C@@]3(F)[C@@H](O)C[C@@]12C,-4.92% (inactive),
CC1=CCC(C(C)(C)O)CC1 (centres undefined),6.57% (inactive),
O=C(O)C1CCCN1 (centres undefined),3.27% (inactive),
CC(C(=O)O)c1ccc(N2Cc3ccccc3C2=O)cc1 (centres undefined),-24.5% (inactive),
CC(O)CO (centres undefined),-18.9% (inactive),
CC1=C(/C=C/C(C)=C/C=C/C(C)=C/C=C/C=C(C)/C=C/C=C(C)/C=C/C2=C(C)CCCC2(C)C)C(C)(C)CCC1,-7.35% (inactive),
